From PubChem BioAssay AID1159580 (chemical genetic matrix, 2015)
Hit rate of the full screen: of about 5,500 compounds, about 2,000 (36%) were called active. Not shown: some 18% with an inconclusive outcome. Rule as the data show it: active = normalized growth mostly below about 0.91 (no sharp cut-off); inconclusive = no clear call, values can overlap the other calls; inactive = mostly above about 0.92. This is one part of the list.

Assay: chemical genetic growth profiling, strain panel (AID 1159580);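 also: tested at 20 µM; growth read once vehicle control cultures reached saturation at 30 °C; 1 = growth at the plate median or of vehicle wells; lower values mean less growth of the strain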
Details: S. cerevisiae deletion strains, growth OD

Measured: normalized growth

Oc1ccc(N=Nc2ccccn2)c(O)c1
active: locus YAR019C, strain CDC15, hits give low values 0.0954 | locus YBL105C, strain PKC1, hits give low values 0.0926 | locus YBR135W, strain CKS1, hits give low values 0.0984 | locus YBR136W, strain MEC1, hits give low values 0.0929 | locus YBR160W, strain CDC28, hits give low values 0.0967 | locus YDL017W, strain CDC7, hits give low values 0.0946 | locus YDL028C, strain MPS1, hits give low values 0.0969 | locus YDL101C, strain DUN1, hits give low values 0.103 | locus YDL108W, strain KIN28, hits give low values 0.0995 | locus YDL132W, strain cdc53, hits give low values 0.0971 | locus YDL214C, strain PRR2, hits give low values 0.0962 | locus YDR052C, strain DBF4, hits give low values 0.0928 | locus YDR054C, strain cdc34, hits give low values 0.0989 | locus YDR226W, strain ADK1, hits give low values 0.0953 | locus YDR477W, strain SNF1, hits give low values 0.102 | locus YER123W, strain YCK3, hits give low values 0.108 | locus YER133W, strain GLC7, hits give low values 0.103 | locus YFL009W, strain cdc4, hits give low values 0.0975 | locus YFL029C, strain CAK1, hits give low values 0.0955 | locus YFR003C, strain YPI1, hits give low values 0.0966 | locus YFR019W, strain FAB1, hits give low values 0.0923 | locus YFR028C, strain CDC14, hits give low values 0.0968 | locus YGR040W, strain KSS1, hits give low values 0.0983 | locus YGR052W, strain FMP48, hits give low values 0.121 | locus YGR092W, strain DBF2, hits give low values 0.0944 | locus YHR030C, strain SLT2, hits give low values 0.116 | locus YHR079C, strain IRE1, hits give low values 0.12 | locus YHR082C, strain KSP1, hits give low values 0.125 | locus YHR205W, strain SCH9, hits give low values 0.00344 | locus YIL147C, strain SLN1, hits give low values 0.0967 | locus YJL095W, strain BCK1, hits give low values 0.104 | locus YJL128C, strain PBS2, hits give low values 0.102 | locus YJL157C, strain FAR1, hits give low values 0.0922 | locus YJR016C, strain ILV3, hits give low values 0.0883 | locus YJR066W, strain TOR1 (second series), hits give low values 0.0985 | locus YJR066W, strain TOR1, hits give low values 0.114 | locus YKL048C, strain ELM1, hits give low values 0.113 | locus YKL067W, strain YNK1, hits give low values 0.101 | locus YKL101W, strain HSL1, hits give low values 0.0988 | locus YKL193C, strain SDS22, hits give low values 0.0969 | locus YKL203C, strain TOR2, hits give low values 0.102 | locus YLR113W, strain HOG1, hits give low values 0.153 | locus YLR133W, strain CKI1, hits give low values 0.0924 | locus YLR403W, strain SFP1, hits give low values 0.00522 | locus YML070W, strain DAK1, hits give low values 0.103 | locus YMR001C, strain CDC5, hits give low values 0.095 | locus YMR205C, strain PFK2 (second series), hits give low values 0.0981 | locus YMR277W, strain FCP1, hits give low values 0.0981 | locus YNL006W, strain LST8, hits give low values 0.1 | locus YNL020C, strain ARK1, hits give low values 0.0963 | locus YNL161W, strain CBK1, hits give low values 0.0956 | locus YNL183C, strain NPR1, hits give low values 0.123 | locus YNL207W, strain RIO2, hits give low values 0.0923 | locus YNL222W, strain SSU72, hits give low values 0.0956 | locus YNL307C, strain MCK1 (second series), hits give low values 0.0988 | locus YOL078W, strain AVO1, hits give low values 0.0959 | locus YOL136C, strain PFK27, hits give low values 0.0997 | locus YOR061W, strain CKA2, hits give low values 0.097 | locus YOR119C, strain RIO1, hits give low values 0.108 | locus YOR231W, strain MKK1, hits give low values 0.118 | locus YOR329C, strain SCD5, hits give low values 0.0939 | locus YPL031C, strain PHO85, hits give low values 0.101 | locus YPL153C, strain RAD53, hits give low values 0.1 | locus YPL204W, strain HRR25, hits give low values 0.102 | locus YPL209C, strain IPL1, hits give low values 0.0941 | locus YPL256C, strain CLN2, hits give low values 0.155 | locus YPR025C, strain CCL1, hits give low values 0.0983 | locus YPR106W, strain ISR1, hits give low values 0.0922 | locus YPR111W, strain DBF20, hits give low values 0.103 | strain NNK1, hits give low values 0.0965 | strain TSCII, hits give low values 0.0967
